Results filed as inconclusive are left out. A call without a number means that no potency is given here. Activity calls are given as the source filed them. Calls follow the shape of the dose curve; as a rule, active = well fitted activation curve with a large enough effect in the repeat runs; inconclusive = weak or mixed curves; inactive = flat fitted curve, though single readings scatter.
Potency is read from the fitted curve at half-maximal effect.

The target in the test is Nuclear receptor subfamily 1 group I member 2 (Homo sapiens) (UniProt O75469). Kind of test: Human pregnane X receptor (PXR) activation by small molecules, qHTS assay (AID 1346985). Also: nearly all actives have a fitted effect of over 40% in size. The note with it: DPX-2 HepG2 CYP3A4-luciferase, 24 h; series mostly up to 38.3 µM. The procedure, abridged: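 DPX-2 cells (HepG2 co-transfected with a PXR response element and a CYP3A4-promoter luciferase construct) were seeded at 2,000 per well, rested 5 hr at 37C, then exposed to DMSO-dissolved compounds for 24 hr. Activation was read as luciferase luminescence.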
(Quantitative high-throughput screening tests each substance at several concentrations.)
For the compound `CCN(CC)CCCC(C)Nc1cc(/C=C/c2ccccc2Cl)nc2cc(Cl)ccc12` (stereo not given), the Potency was 22.4 µM (active). In the case of `CN1c2cc(O)c(N=NC(N)=O)cc2CC1S(=O)(=O)O` (stereo not given) it was “inactive”.

For `Cn1c(O)c(N=NC(N)=S)c2ccccc21`, the Potency is 14.1 µM (active). With `CC(CCc1ccc(O)cc1)NCC(O)c1ccc(O)cc1` (stereo not given) the entry was “inactive”; with `Nc1nc(=O)n([C@@H]2CS[C@H](CO)O2)cc1F`, “inactive”. In the case of `CC(/C=C/C=C(\C)C(=O)O[C@@H]1O[C@H](CO[C@@H]2O[C@H](CO)[C@@H](O)[C@H](O)[C@H]2O)[C@@H](O)[C@H](O)[C@H]1O)=C\C=C\C=C(C)\C=C\C=C(/C)C(=O)O[C@@H]1O[C@H](CO[C@@H]2O[C@H](CO)[C@@H](O)[C@H](O)[C@H]2O)[C@@H](O)[C@H](O)[C@H]1O` it was “inactive”; in that of `CNC(=O)[C@H](Cc1c[nH]c2ccccc12)NC(=O)[C@@H](CC(=O)NO)CC(C)C`, “inactive”. In the case of `CC(C)(C)NCC(O)c1ccc(O)c(CO)n1` (stereo not given) it was “inactive”; in that of `CN1CCN(C(c2ccccc2)c2ccc(Cl)cc2)CC1` (stereo not given), “inactive”. `CC(C)(C)C(=O)OCOC(=O)[C@@H]1N2C(=O)[C@@H](N=CN3CCCCCC3)[C@H]2SC1(C)C`: the Potency result was “inactive”. With `C=Cc1c(C)c2cc3nc(cc4[nH]c(cc5nc(cc1[nH]2)C(C)=C5CCC(=O)OC)c(CCC(=O)O)c4C)[C@@]1(C)C3=CC=C(C(=O)OC)[C@H]1C(=O)OC` the entry was “inactive”. For the compound `CC(C)N=c1cc2n(-c3ccc(Cl)cc3)c3ccccc3nc-2cc1Nc1ccc(Cl)cc1`, the Potency entry was “inactive”.

As to `NC(=O)OC[C@@H]1[C@H](NC(=O)/C(=N\OCC(=O)O)c2csc(N)n2)C(=O)N1S(=O)(=O)O`, the Potency result is “inactive”. Take `C=C1CC[C@@H]2[C@](C)(CO)[C@H](O)CC[C@@]2(C)[C@@H]1C/C=C1/C(=O)OC[C@H]1O`: the Potency entry was “inactive”. For `C#C[C@]1(O)CC[C@H]2[C@@H]3CCC4=C/C(=N/O)CC[C@@H]4[C@H]3CC[C@@]21CC`, the Potency is 4.47 µM (active).

These data come from PubChem BioAssay (Tox21).
